An excerpt weighted towards active compounds, which were near 3.3% of everything screened.
Sm TGR block: inhibitors of Schistosoma mansoni thioredoxin glutathione reductase. hit rate 3% among 360,000. AID 485364. Q962Y6. Potency, µM (series often up to 114 µM), inactives show at the top dose activity change, negative = inhibition, most hits filed as inhibitors. purified TGR, DTNB reduction, TNB absorbance 405 nm; also: nearly all actives have a fitted effect of over 60% in size
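First, TGR (20 nM dispensed) and NADPH were mixed with compound. Second, a 15 min room-temperature incubation followed. Third, further NADPH and then DTNB were added to start the reaction. Finally, TNB absorbance was monitored kinetically.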
AmpC detergent: blocks E. coli AmpC beta-lactamase in detergent assay; P00811; AmpC hydrolysis of nitrocefin, absorbance 480 nm, 0.01% Triton; Potency, µM (highest dose often 114 µM), for inactives: at the top dose activity change, negative = inhibition, hits mostly inhibitors; hit rate 0.041% among 370,000; AID 485294;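 also: 0% = no-compound wells and -100% = no-enzyme wells; nearly all actives have a fitted effect of over 25% in size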
Target sequence (P00811 whole entry, looked up): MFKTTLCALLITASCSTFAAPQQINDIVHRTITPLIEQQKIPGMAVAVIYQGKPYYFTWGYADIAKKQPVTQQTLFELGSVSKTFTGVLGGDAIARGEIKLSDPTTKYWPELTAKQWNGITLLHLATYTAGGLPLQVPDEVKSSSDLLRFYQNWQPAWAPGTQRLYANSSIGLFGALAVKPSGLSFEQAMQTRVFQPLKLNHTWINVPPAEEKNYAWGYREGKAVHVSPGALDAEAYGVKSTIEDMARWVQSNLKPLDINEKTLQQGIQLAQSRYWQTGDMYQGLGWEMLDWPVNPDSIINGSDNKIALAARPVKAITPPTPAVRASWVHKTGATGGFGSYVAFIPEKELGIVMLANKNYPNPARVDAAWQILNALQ
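AmpC (5.3 nM in the dispensed reagent) in 20 mM phosphate pH 7.0 with 0.01% (detergent screen) or 0.0001% Triton X-100 was preincubated with compounds for 15 min at room temperature. Nitrocefin was then added from an 800 uM solution, and hydrolysis was followed at 480 nm.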
AmpC inh no detg: inhibitors of E. coli AmpC beta-lactamase without detergent | P00811 | AmpC nitrocefin hydrolysis, absorbance 480 nm, 0.0001% Triton | Potency, µM (highest dose often 57.1 µM), for inactives: top-dose activity change, negative = inhibition, actives largely listed as inhibitors | hit rate 0.52% among 330,000;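 also: plate controls were no compound for no effect and no enzyme for full effect; nearly all actives have a fitted effect of over 20% in size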
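20 mM phosphate pH 7.0 + 0.01% (detergent screen) or 0.0001% Triton X-100; 5.3 nM AmpC reagent; cpd preinc 15 min RT; nitrocefin (800 uM stock) to start; A480 q20 s × 4 min; Activity was normalised to no-enzyme and no-compound control wells.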
The depositor's hits bear a star; ? = inconclusive; · = not tested or not shown. Calls follow the shape of the dose curve; as a rule, active = well fitted curve in the direction sought with a large enough effect; inconclusive = small, poorly fitted or top-dose-only effect, or another doubt; inactive = no such curve, though single readings can be large; an effect the other way counts as inactive or inconclusive. Unless noted, % is scaled to controls: 0 for no effect and ±100 for the full control effect; potency is read from the fitted curve at half-maximal effect.

SMILES	Sm TGR block	AmpC detergent	AmpC inh no detg
O=C(COc1ccc2c(c1)CCC2)N1CCN(c2ccccc2F)CC1	-9%	-20%	1%
COc1ccc(N2CC(NC(=O)N(C)CCC#N)CC2=O)cc1 (configuration not stated)	1%	-2%	4%
COc1ccc([C@@H]2[C@@H]3C(=O)N(C(C)(C)C)C(=O)[C@@H]3[C@]3(Cc4ccc(Cl)cc4)C(=O)N(c4cccc(F)c4)C(=O)N23)cc1	-15%	-3%	35%
O=C(COC(=O)Cc1ccccc1)Nc1cc(S(=O)(=O)N2CCCCC2)ccc1Cl	-11%	0%	-23%
CCOC(=O)/C(=N/Nc1ccc(C)cc1)S(=O)(=O)c1ccc(Cl)cc1	-23%	-2%	-8%
COc1ccc(N2CCN(CC(=O)c3ccccc3)CC2)cc1	13µM*	0%	-9%
CS(=O)(=O)N(CC(=O)Nc1ccc2c(c1)OCO2)c1ccccc1	0%	-6%	-14%
COc1ccc(CC(=O)NN2C(=O)c3ccccc3C2=O)cc1	-4%	-3%	-33%
CCn1cc(C(=O)NC(=S)Nc2ccccc2Br)cn1	79µM*	4%	-4%
CC(C)(C)c1ccc(C(=O)NC(=S)NCc2ccco2)cc1	?	1%	-46%
Nc1ccc(Oc2ncccn2)cc1	35µM*	1%	-26%
Cn1c(=O)c2c(-c3ccccc3Cl)n(Cc3ccc(Cl)cc3)cc2n(C)c1=O	4%	19%	·
S=C1SCN(Cc2cccnc2)CN1Cc1cccnc1	-1%	?	-34%
CC(C)C(NC(=O)c1ccc(C(C)(C)C)cc1)C(=O)Nc1ccc(N2CCOCC2)cc1 (configuration not stated)	6%	4%	156%
CCN(CC)c1ccc(NC(=O)CCc2nc3cccnc3n2Cc2cccs2)c(C)c1	-6%	-9%	·
Cc1ccc(C(=O)NNC(=O)c2ccc(S(=O)(=O)N(C)c3ccccc3)cc2)cc1	-7%	0%	-25%
CC(C)(C)S(=O)(=O)c1nc2ccccc2s1	-4%	-10%	-19%
O=[N+]([O-])C(/C=C(/Cl)[N+](=O)[O-])=C(N1CCCCC1)N1CCCCC1	25µM*	0%	4%
Cc1cc(-c2nn(-c3ccccc3F)cc2CN2CCCC(C(N)=O)C2)c(C)s1 (configuration not stated)	-9%	3%	65%
Cc1cc(CN(C)C(=O)c2cc(COc3ccc4ncccc4c3)on2)on1	32µM*	6%	0%
CCCCN(C)C(=O)Cn1c(SCC(=O)Nc2ccc(C)c(C)c2)nc2ccccc21	-1%	-9%	·
Cc1cccc(NC(=O)CSc2ccc(-c3ccco3)nn2)c1C	2%	-2%	-42%
COC(=O)c1cc(-c2ccc(C)o2)nc2ccccc12	?	0%	-22%
C=CCN1C(=O)/C(=C/c2ccc(Br)s2)C(=O)NC1=S	2.5µM*	-16%	-39%
O=[N+]([O-])c1ccc(N2CCN(c3ccccc3O)CC2)c(Cl)c1	1%	-1%	-32%
SMILES	Sm TGR block	AmpC detergent	AmpC inh no detg
CCOC(=O)c1cccc(NC(=O)c2ncoc2-c2ccco2)c1	-5%	-12%	·
O=C(NCc1ccccc1)c1ccc(CNS(=O)(=O)c2ccc(Br)cc2)cc1	13%	1%	·
Cc1cc2occ(CC(=O)N(C)CC(=O)Nc3ccc(F)cc3)c2cc1C	-9%	-14%	7%
C=CCN1C=C2C(=O)C(C)(OC(=O)CCC(=O)OC)C(=O)C(Br)=C2C=C1c1ccc(OC)cc1 (configuration not stated)	?	-7%	93%
Cc1cnc(CNC(=O)CC2C(=O)NCCN2Cc2ccccc2C(F)(F)F)cn1 (configuration not stated)	11µM*	2%	47%
COc1ccc(/C=C/C(=O)Nc2ccc(Cl)c(Cl)c2)cc1	0%	0%	·
Cc1cc(C)nc(OC(=O)c2ccc(Cl)cc2Cl)n1	22µM*	-12%	-5%
Cc1ccc(-c2nc(NCc3ccco3)c3ccccc3n2)cc1	1%	5%	-42%
Fc1cccc(Cl)c1/C=N/n1c(-c2cccnc2)n[nH]c1=S	20%	-9%	-39%
CC(=O)Nc1nc2n(n1)C(c1ccc(F)cc1)C=C(c1ccccc1)N2 (configuration not stated)	3.2µM*	2%	-7%
Nc1cccc(O)c1	7.1µM*	2%	-9%
CCCN(c1ccc(OCC)cc1)c1ncnc2nc[nH]c12	2%	?	0.71µM*
CC(C)CC(O)(c1ccccc1)C(CN1CCOCC1)c1ccccc1 (configuration not stated)	-10%	0%	133%
CCOc1ccc(OCC)c(NC(=O)CN(C)S(=O)(=O)c2ccc3nc(C)sc3c2)c1	15%	-14%	185%
CC(C)C(C(=O)NCc1ccco1)N(C(=O)CNS(=O)(=O)c1ccc(Cl)cc1)C1CCCC1 (configuration not stated)	45µM*	-7%	-27%
CCc1ccccc1NC(=O)CNC(=O)CCc1nc2sc3c(c2c(=O)[nH]1)CCCC3	18%	?	32µM*
CC(C)C(C(=O)NCc1ccco1)N(C(=O)CNS(=O)(=O)c1ccccc1)c1ccccc1 (configuration not stated)	·	-1%	-7%
CN(C)S(=O)(=O)N1CCC(N2CCN(Cc3ccc(F)cc3)C(=O)C2=O)CC1	8%	-1%	·
CSC1=NC(C)(C)C=C(/C=C/c2c(Cl)cccc2Cl)N1	16µM*	-2%	-16%
Cc1cc(=O)n(Cc2ccc(Cl)cc2)c2c1c(C)nn2-c1ccccc1	0%	18%	·
O=C(COC(=O)C1CC1)NCCNC(=O)COC(=O)C1CC1	-4%	?	-5%
CCOP(=O)(C1=C(O)C(=O)C(C(C)(C)C)=CC1=O)c1ccccc1 (configuration not stated)	1.4µM*	0%	-21%
CC1(C)Cc2c(c(-c3ccccc3)[nH]c(=O)c2C#N)CS1	-13%	?	-34%
CCCCN1C(C)=CC(=C2C(=O)c3ccccc3C2=O)C=C1C	3%	7%	-31%
COc1ccc(C(c2c(O)cc(C)n(Cc3ccco3)c2=O)N2CCCCC2)cc1OC (configuration not stated)	7.9µM*	22%	·
CC(OC(=O)COc1ccccc1)C(=O)NC1CCCC1 (configuration not stated)	22µM*	-4%	-23%
O=C(OCc1cccc(F)c1)c1ccc2c(=O)n3c(nc2c1)CCC3	4%	2%	108%

Source: PubChem BioAssay (National Center for Advancing Translational Sciences (NCATS))
